Data: the supplement of paper PMC10720658
± gives the standard deviation of the averaged measurements.

Test system: AEK1 (Tb927.3.2440)
Assay: percent reduction in TR-FRET probe signal relative to DMSO control; higher = stronger displacement of ATP-site probe (binding)
Settings: 1 µM; incubation time 1 h

SMILES | percent reduction in TR-FRET probe signal [%]
COc1ccc(-c2ccc3ncc4c(c3c2)n(-c2ccc(N3CCNCC3)c(C(F)(F)F)c2)c(=O)n4C)cn1.O=C(O)/C=C\C(=O)O | -5.09 ± 8.7
CNc1nc(Nc2cn(C(C)(C)C#N)nc2C)ncc1C(F)(F)F | -10.7 ± 11
CO[C@H]1C[C@@H]2CC[C@@H](C)[C@@](O)(O2)C(=O)C(=O)N2CCCC[C@H]2C(=O)O[C@H]([C@@H](C)C[C@@H]2CC[C@@H](OCCO)[C@H](OC)C2)CC(=O)[C@H](C)/C=C(\C)[C@@H](O)[C@@H](OC)C(=O)[C@H](C)C[C@H](C)/C=C/C=C/C=C/1C [Everolimus (RAD001)] | -14.9 ± 8.4
COc1cccc(-n2c(=O)[nH]c3cc(Cl)n(-c4ccc(-c5cccc(OC)c5O)cc4)c3c2=O)c1 | -7.49 ± 2.1
Cl.NC(=O)c1cnc(N[C@@H]2CCCC[C@@H]2N)nc1Nc1cccc(-n2nccn2)c1 | -0.93 ± 1.4
